Bioassay records as filed in PubChem.
Compounds with a hit are over-represented: about 12% of the library has one in this group of screens.
G9a block = qHTS Assay for Inhibitors of Histone Lysine Methyltransferase G9a; Histone-lysine N-methyltransferase EHMT2 (Homo sapiens), Q96KQ7; G9a H3K9 monomethylation, AlphaScreen, 2 h; Potency, µM (series often up to 102 µM), for the others: at the top dose activity, negative = inhibition, most hits filed as inhibitors; 350,000 tested, 8.8% active; further: on the % scale 0 is the no-effect control and ±100 the full control effect; nearly all actives have a fitted effect of over 75% in size
Target sequence (Q96KQ7 913-1193 limits assumed): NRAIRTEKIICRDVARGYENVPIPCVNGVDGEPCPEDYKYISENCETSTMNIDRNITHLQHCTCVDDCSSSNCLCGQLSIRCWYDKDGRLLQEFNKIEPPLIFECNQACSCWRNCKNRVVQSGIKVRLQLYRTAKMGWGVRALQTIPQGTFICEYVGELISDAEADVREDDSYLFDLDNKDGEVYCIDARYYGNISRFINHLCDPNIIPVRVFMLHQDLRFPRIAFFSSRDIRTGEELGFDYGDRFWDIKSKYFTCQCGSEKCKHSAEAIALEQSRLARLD
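Using a bead-based AlphaScreen, monomethylated H3K9 product from 2 h room-temperature reactions (G9a 20 nM, peptide 500 nM, SAM 20 uM) was detected with 0.5 ug/mL rabbit anti-H3K9me1 antibody.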
Sfp inh = qHTS Assay for Inhibitors of Bacillus subtilis Sfp phosphopantetheinyl transferase (PPTase); 4'-phosphopantetheinyl transferase ffp (Bacillus subtilis), Q9F4F7; Biochemical Sfp PPTase activity, qHTS; Potency, µM, for inactives: largest response in the series, negative = inhibition, hits mostly inhibitors; 310,000 tested, 3.5% active; AID 1490, 2009;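 further: the enzyme is Sfp with the accession as filed and its product quenches rhodamine fluorescence; 0% = enzyme reaction without inhibitor and -100% = no enzyme wells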
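With Hepes-Na pH 7.6 buffer containing 10 mM MgCl2, Sfp (15 nM) modified BHQ-2-YbbR (12.5 uM) using rhodamine-CoA (5 uM). Two reads 30 minutes apart at 525/598 nm yielded each well's rate.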
JMJD2A Tudor = qHTS Assay for Inhibitors of JMJD2A-Tudor Domain; Lysine-specific demethylase 4A (Homo sapiens), O75164; AlphaScreen JMJD2A-Tudor / H3K4me3 peptide binding; Potency, µM (highest dose often 114 µM), for the others: at the highest dose activity change, negative = inhibition, most hits filed as inhibitors; 390,000 tested, 4.4% active; further: on the % scale 0 is the no-effect control and ±100 the full control effect; nearly all actives have a fitted effect of over 50% in size
HP1b binding inh = HTS for Inhibitors of HP1-beta Chromodomain Interactions with Methylated Histone Tails | 390,000 tested, 0.56% active | AlphaScreen HP1-beta / biotin-H3K9me3 peptide binding | AID 540317, 2011 | Chromobox protein homolog 1 (Homo sapiens), P83916 | Potency, µM (titrated, usually from 114 µM), for inactives: at the top dose activity change, negative = inhibition, hits mostly inhibitors; further: nearly all actives have a fitted effect of over 70% in size
Target sequence (P83916 whole entry, looked up): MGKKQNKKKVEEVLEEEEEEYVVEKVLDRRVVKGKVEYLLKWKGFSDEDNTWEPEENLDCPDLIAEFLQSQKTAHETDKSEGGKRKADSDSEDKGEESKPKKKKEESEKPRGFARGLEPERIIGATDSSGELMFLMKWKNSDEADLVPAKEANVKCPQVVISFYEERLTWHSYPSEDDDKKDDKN
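AlphaScreen: HP1-beta (50 nM) preformed 30 min with biotin-H3(1-18)K9me3 peptide (50 nM) in PBS pH 7.4, 0.01% Tween-20. Compound added for 30 min at RT, then streptavidin donor/nickel chelate acceptor beads (10 ug/mL) for 30 min.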
L3MBTL1 inh = qHTS Assay for the Inhibitors of L3MBTL1; AlphaScreen L3MBTL1–H3K9me1 peptide binding; Potency, µM (top dose mostly 57.1 µM), for the others: at the top dose activity, negative = inhibition, most hits filed as inhibitors; 230,000 tested, 0.66% active; Lethal(3)malignant brain tumor-like protein 1 (Homo sapiens), Q9Y468; further: on the % scale 0 is the no-effect control and ±100 the full control effect; nearly all actives have a fitted effect of over 60% in size
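L3MBTL1 (50 nM) pre-complexed 30 min with biotinylated H3(1-15)K9me1 peptide (75 nM), then compounds added for 30 min at room temperature; AlphaScreen streptavidin donor/nickel chelate acceptor beads (10 ug/mL final) read after 30 min dark incubation.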
BAZ2B block = qHTS Assay for Inhibitors of BAZ2B. Bromodomain adjacent to zinc finger domain protein 2B (Homo sapiens), Q9UIF8. AlphaScreen BAZ2B-H3K14Ac peptide displacement. Potency, µM (highest dose often 114 µM), without a hit: at the top dose activity change, negative = inhibition, hits mostly inhibitors. 360,000 tested, 4.4% active. AID 504333, 2011; further: on the % scale 0 is the no-effect control and ±100 the full control effect; nearly all actives have a fitted effect of over 60% in size
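AlphaScreen displacement of biotin-H3(5-23)K14Ac peptide (50 nM final) from BAZ2B (50 nM final) in PBS pH 7.4, 0.01% Tween-20; complex preformed 30 min RT, then compounds (top 110 uM) 30 min RT, beads 20 min dark.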
* hit, by the source's call; ? = inconclusive; nt = no result shown; ! = a repeat was not active; [ ] = another dose, or the depositor's remark. The call rests on the fitted dose curve; in most records, active means well fitted curve in the direction sought with a large enough effect; inconclusive means small, poorly fitted or top-dose-only effect, or another doubt; inactive means no such curve, though single readings can be large; an effect the other way counts as inactive or inconclusive. Potency means the concentration at half of the fitted maximal effect.

SMILES	G9a block	Sfp inh	JMJD2A Tudor	HP1b binding inh	L3MBTL1 inh	BAZ2B block
COc1ccc(CCn2c(-c3ccc(Cl)cc3)n[nH]c2=S)cc1OC	2.2µM*	?	-21%	36%	-17%	?
CC(C)C[C@@H](CC(=O)N[C@@H](CCC(=O)O)CC(=O)O)NC(=O)[C@@H]1CNCC[C@H]1NC(=O)C[C@@H](NC(=O)C[C@H](CO)NC(=O)[C@@H]1CCCC[C@H]1N)C(C)C	nt	2%	nt	nt	nt	nt
CC(=C/C(=O)O)/C=C/c1ccc(Cl)o1	11µM*	?	-8%[11.4 µM]	71µM*	10µM*	50µM*
CCOc1ccc(CC(=O)NCc2ccc3c(c2)CCN3C(=O)c2ccc(F)cc2)cc1OCC	6%[59 µM]	nt	-19%	2%	nt	-5%
CC(=O)c1ccc(OCCCC(=O)n2nnc3ccccc32)cc1	-12%[59 µM]	-5%	79µM*	-15%	10%	-1%
NS(=O)(=O)c1ccc(NC(=S)N2CCC(O)CC2)cc1	40µM*	45µM*	7%	12%	nt	2%
COc1ccc(OC)c(CNS(=O)(=O)c2cc(-c3onc(C)c3C)ccc2C)c1	-3%[59 µM]	nt	-10%	21%	nt	-17%
CCc1ccc2oc(-c3cccc(NC(=O)c4ccc(-c5cccc([N+](=O)[O-])c5)o4)c3)nc2c1	?	nt	-22%	18%	nt	?
Fc1ccc2c(c1)-c1nc(-c3ccccc3)cc(-c3ccccc3)c1CO2	0%[59 µM]	nt	26%	67%	nt	-28%
COc1cc(OC)cc(C(=O)NC(=S)NNC(=O)Cc2cccs2)c1	8.9µM*	-15%	-16%	17%	37%	22%
CCOC(=O)NC(=O)/C(C#N)=N\Nc1ccc(Cl)cc1	-25%	-7%	-23%	-9%	nt	-37%
CCC(=O)Nc1ccc2c(c1)ncn2C	-41%	17%	-11%	25%	0%	-32%
CC(C)(C)c1cc(Br)c(O)c(N=Nc2ccc(S(=O)(=O)N3CCOCC3)cc2)c1	14µM*	3%	5.6µM*	?	-6%	7.9µM*
C#CCOCCOCCOCCNc1nc(N2CCN(C(=O)[C@H](C)n3cc(CCCN=C(N)N)nn3)CC2)nc(N2CCN(C(=O)[C@H](CCCCN)n3cc(CCCC)nn3)CC2)n1	4.5µM*	4%	nt	nt	-5%	?
COc1ccccc1NC(=O)c1c(NC(=O)COc2ccccc2)sc2c1CCCCC2	12%[59 µM]	nt	-4%	72%	nt	7%
COc1ccccc1CNCC(c1ccccc1)c1ccccc1	40µM*	-10%	nt	nt	nt	50µM*
S=c1[nH]nc(-c2cccc(Cl)c2)n1Cc1ccccc1	?	-18%	?	36%	0%	-35%
Cc1ccc2c(c1)N(CCCC(=O)Nc1cccc(C(F)(F)F)c1)C(=O)CO2	14%[59 µM]	15%	16µM*!	-16%[57 µM]	nt	-4%
COc1nsnc1NS(=O)(=O)c1ccc(NC(=S)NC(=O)c2cccnc2)cc1	nt	?	11µM*	?	5%	?
COc1cc(/C=N/N2CCCCC2)cc([N+](=O)[O-])c1O	50µM*	-2%	?	-21%	nt	45µM*
CN(C)c1ccc(CNC(=O)CCc2ccc(S(=O)(=O)N3CCCCCC3)cc2)cc1	28µM*	nt	50µM*	-22%	-23%	45µM*
Cc1cccc(NCc2n[nH]c(=S)n2-c2ccccc2)c1	?	?	-98%	-24%	-13%	?
Cn1c(CNC(=O)CSc2n[nH]c(-c3ccccc3Cl)n2)nc2ccccc21	28µM*	nt	-27%	25%[57 µM]	nt	4%
CCOC(=O)c1c(C)[nH]c(C)c1S(=O)(=O)N1CCN(c2ccccc2OC)CC1	-9%[59 µM]	nt	-32%	7%	nt	-5%[57.1 µM]
Cc1ccc(-c2nnn(CC(=O)N(Cc3cccs3)C(C(=O)NC(C)(C)C)c3ccco3)n2)o1 (centres undefined)	18µM*	?	-20%	24%	5%	-12%
SMILES	G9a block	Sfp inh	JMJD2A Tudor	HP1b binding inh	L3MBTL1 inh	BAZ2B block
CCOc1ccc(-c2nc(CSCC(=O)NC3CC3)c(C)o2)cc1	-3%[0.0925 µM]	12%	-19%	23%	nt	-8%
CCNc1ncc2nc(-c3ccc(OC)cc3)c(=O)n(CCOC)c2n1	5%[0.501 µM]	23%	nt	nt	nt	nt
Cc1ccc2c(C)cc(=S)[nH]c2c1	50µM*	6%	0%	33%	4%	-18%
Cc1ccc(-c2csc(N3CCN(c4cc5c(cc4Cl)nc(C)n5CCN4CCCCC4)CC3)n2)cc1	45µM*	50µM*	40µM*	-24%	-5%	-38%[57.1 µM]
CCOc1cc(/C=C2\C(=O)NN(c3ccccc3)C2=O)cc([N+](=O)[O-])c1O	32µM*	0%	50µM*	40µM*	nt	?
C#CCOc1c(Br)cc(/C=C2/C(=O)ON=C2C)cc1OC	40µM*	56µM*	-30%	-34%	nt	-20%
O=C(Nc1cccc(C(F)(F)F)c1)Oc1ccc(Cl)c2cccnc12	132%	20%	40µM*	3%[57 µM]	25µM*	18µM*
Cc1ccc2c(c1)c1c3n2CCN(CC(N)=O)C3CCC1 (centres undefined)	nt	19%	-6%	21%	22%	24%
Cc1ccc(C)c(NC(=O)Cn2c(=O)n(Cc3ccco3)c(=O)c3oc4ccccc4c32)c1	-28%[59 µM]	nt	-13%	22%	nt	-14%
CCOC(=S)SCc1cn2cccc(C)c2n1	32µM*	?	-6%	48%	nt	-20%
COc1ccccc1NC(=O)CN(c1cc(C)cc(C)c1)S(=O)(=O)c1c(C)[nH]c(=O)[nH]c1=O	2%[59 µM]	nt	-8%	57%	nt	-13%
Cc1cc(-c2ccc(C)c(S(=O)(=O)NCc3cccs3)c2)on1	-5%[59 µM]	nt	-6%	53%	nt	5%
O=C(CSc1nnc(NC(=O)C2CC(=O)N(c3ccc(F)cc3)C2)s1)NCc1ccco1 (centres undefined)	45µM*	-22%	?	18%	nt	-34%
O=C(NCCCc1nc2ccccc2n1Cc1ccccc1F)c1ccco1	-7%[59 µM]	nt	-21%	10%	nt	-14%
CCOc1ccc(NC(=O)CCc2c(C)nc3c(-c4ccccc4)c(C)nn3c2C)cc1	-36%[59 µM]	nt	-13%	27%	nt	-2%
O=C(O)CCC(=O)Nc1ccc(F)cc1	-6%[59 µM]	19%	-31%	21%	nt	10%
COc1ccc(-c2ccc(NS(=O)(=O)c3ccc(OC)c(OC)c3)cc2)nn1	-5%[59 µM]	nt	-11%	23%[57 µM]	nt	0%
